Bioassay records from PubChem.
This is a sample that favours compounds with a hit; in the whole collection about 2.4% have one here.
D2 antagonist: HTS Assay for Allosteric Antagonists of the Human D2 Dopamine Receptor: Primary Screen for Antagonists. actives 2% (n = 340,000). D(2) dopamine receptor (Homo sapiens), P14416. HEK293 TREx D2 cells, calcium flux, dopamine EC80. inhibition, % at 10 µM; in the data active means inhibition above about 30%; inactive means below that, where a call was filed; further: 0% is about no effect
Target sequence (P14416 whole entry, looked up): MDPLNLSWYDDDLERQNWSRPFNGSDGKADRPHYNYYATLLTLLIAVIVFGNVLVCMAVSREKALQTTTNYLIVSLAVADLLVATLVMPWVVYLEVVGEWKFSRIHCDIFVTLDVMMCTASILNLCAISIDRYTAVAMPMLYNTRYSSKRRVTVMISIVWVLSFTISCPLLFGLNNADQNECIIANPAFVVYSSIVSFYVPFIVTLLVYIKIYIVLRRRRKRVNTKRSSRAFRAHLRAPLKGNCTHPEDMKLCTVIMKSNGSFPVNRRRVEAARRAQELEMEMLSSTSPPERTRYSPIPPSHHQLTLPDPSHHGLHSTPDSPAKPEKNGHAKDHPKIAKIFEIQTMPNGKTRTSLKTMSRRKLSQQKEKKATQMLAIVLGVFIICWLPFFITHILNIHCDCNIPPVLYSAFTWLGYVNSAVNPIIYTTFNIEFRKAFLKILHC
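Tetracycline-induced HEK293 TREx cells expressing D2 receptor forced-coupled to calcium signalling, loaded with no-wash calcium dye. Compounds added and calcium flux read 180 s, then dopamine added at EC80 and read a further 180 s.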
D2 PAM-1: HTS Assay for Positive Allosteric Modulators of the Human D2 Dopamine Receptor: Primary Screen for Potentiators | actives 0.34% (n = 340,000) | potentiation, % at 10 µM | HEK293 T-REx D2, calcium flux, EC20 dopamine potentiation | D(2) dopamine receptor (Homo sapiens), P14416;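 active means potentiation over 3 SD above the plate norm, cut at about 30% in these data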; further: 0% is about no effect
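Potentiation of an EC20 dopamine calcium response is measured in a force-coupled, tetracycline-inducible Hek293 Trex D2 line. Compound-only kinetic reads over 180 s flag agonists before dopamine addition.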
D2 ag-1: Beta-Arrestin HTS for Positive Allosteric Modulators of the Human D2 Dopamine Receptor: Agonists. activation, % (no concentration beside the values). actives 0.084% (n = 360,000). D(2) dopamine receptor (Homo sapiens), P14416. DiscoveRx PathHunter D2 beta-arrestin, luminescence, 90 min; 100% = 57 uM dopamine signal. AID 624465, 2012; in the data active means activation above about 40%
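DiscoveRx PathHunter D2 beta-arrestin cells (2,100/well) attached overnight, then compound-stimulated 90 min at 37 C in HBSS/10 mM HEPES/0.1% Tween-20 buffer; beta-galactosidase complementation read by luminescence after 1 h at ambient temperature. Dopamine 57 uM final (EC100) as control.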
D2 PAM-2: Beta-Arrestin HTS for Positive Allosteric Modulators of the Human D2 Dopamine Receptor: Potentiators. D(2) dopamine receptor (Homo sapiens), P14416. DiscoveRx D2 beta-arrestin cells, luminescence, 90 min; 100% = 57 uM dopamine signal. potentiation, % (concentration not given with the values). actives 0.23% (n = 360,000); in the data active means potentiation above about 50%
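PathHunter D2 cells, attached overnight at 37 deg C, received compound in DMSO plus dopamine at EC20 (50 nM final) for 90 min at 37 deg C. Beta-arrestin recruitment was read as luminescence after 1 h with detection reagent at ambient temperature.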
D2 ag-2: HTS Assay for Allosteric Agonists of the Human D2 Dopamine Receptor: Primary Screen for Agonists | D(2) dopamine receptor (Homo sapiens), P14416 | HEK293 T-REx D2 cells, calcium flux agonist mode | activation, % at 2 µM | actives 0.53% (n = 340,000);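 active means activation over 3 SD above normal in the single-dose calcium agonist read, cut at about 30% in these data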; further: 0% is about no effect
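Tetracycline-induced HEK293 T-REx cells with force-coupled D2 receptor, plated overnight at 30 C, loaded with no-wash calcium dye. After a 10 s baseline, compound was pin-added and calcium flux read kinetically for 180 s; calcium rises flagged agonists.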
* marks the source's active call; other numbers are inactive results; ? = inconclusive; nt = not tested or not shown.

SMILES	D2 antagonist	D2 PAM-1	D2 ag-1	D2 PAM-2	D2 ag-2
Cc1cccc(NC(=O)CN(C)C(=O)c2ccc3ccccc3n2)c1C	30*	5	-8	-17	-1
CCOC(=O)c1sc2nc(CSc3ccccc3)nc(N3CCCN(C)CC3)c2c1C	53*	-27	-1	-1	0
O=C1C(=O)c2ccccc2C(O)=C1c1cccc([N+](=O)[O-])c1	48*	12	-10	-19	1
O=C(OCCc1cc2ccccc2c(=O)o1)c1ccc(F)cc1	3	7	-2	-7	-3
CCOC(=O)c1c(C)oc2c1c(C=NCCO)c(O)c1ccccc12	-25	12	8	20	3
COc1ccccc1NC(=O)NCC(c1ccco1)N1CCCCC1 (stereo unspecified)	39*	-15	-4	-28	0
Cc1ccc(Cl)cc1N1CCN(CCCNc2ncnc3onc(-c4ccc(F)cc4)c23)CC1	nt	0	nt	nt	0
COc1ccc(-c2cn3c(n2)sc2cc(C(=O)NCCC4=CCCCC4)ccc23)cc1	nt	6	nt	nt	0
CC(=O)c1ccc(N2CCN(C(=O)c3ccc(-c4ccccc4)cc3)CC2)cc1	-1	1	-2	-4	-1
COC(=O)C1=C(C(=O)c2ccc(C)cc2)C(c2ccc(OC)c(OC)c2)n2nnnc2N1 (stereo unspecified)	33*	-16	-5	-23	1
CCOc1ccc(NC(=O)C2CCN(c3nnc(-n4c(C)ccc4C)s3)CC2)cc1	nt	-6	nt	nt	1
COc1ccc(CN2CCC(N(CCc3ccccc3)Cc3ccccc3)CC2)c(OC)c1	35*	-32	-1	-17	-1
COc1ccc(-n2c(Cc3cc(=O)[nH]c(=O)[nH]3)nnc2SCC(=O)Nc2cc(C(F)(F)F)ccc2Cl)cc1	41*	-20	-3	-15	-1
Cc1cc(=O)n2[nH]c(C)c(-c3ccc(Cl)cc3)c2n1	46*	-26	-1	-24	-2
COCCCn1c(SCC(=O)NC2CCCCC2)nnc1-c1ccncc1	1	-4	-4	?	2
CC(=O)NC12CC3CC(C1)CC(C(=O)N1CCN(S(=O)(=O)c4ccccc4[N+](=O)[O-])CC1)(C3)C2	45*	-15	-1	-2	0
Cc1ccccc1OCCC(=O)N1CCN(S(=O)(=O)c2ccc(Br)cc2)CC1	55*	4	-3	-24	-1
Cc1c(Cl)cccc1NC(=O)C(=O)NCC(c1cccnc1)N1CCN(c2ccccc2)CC1 (stereo unspecified)	nt	-28	nt	nt	1
CN1CCN(c2nc(-c3ccccc3)cc(C(F)(F)F)n2)CC1	75*	-7	-3	-36	-1
CCN(C(=O)CSc1nc2ccc(O)cc2c(=O)n1-c1ccc(OC)c(OC)c1)C1CCS(=O)(=O)C1 (stereo unspecified)	43*	9	-1	-70	-1
C(#CC1CCCCC1)c1ccc2c(c1)COc1c3ccccc3nn1-2	2	34*	1	5	0
O=C(c1cc(Br)ccc1OC(F)F)N1CCN2CCCC2C1 (stereo unspecified)	33*	-3	-1	-4	0
COc1ccc(Cl)cc1N(C(=O)c1ccco1)C(C(=O)NC1CCCC1)c1ccncc1 (stereo unspecified)	39*	7	0	-3	0
O=C(COC(=O)c1ccc(F)c(S(=O)(=O)N2CCOCC2)c1)c1ccc(Cl)cc1	2	2	1	-2	0
Cc1ccc(-n2c(N)cc(=O)nc2SCC(=O)N2CCN(c3ccccc3)CC2)cc1C	-5	4	-2	-20	4
SMILES	D2 antagonist	D2 PAM-1	D2 ag-1	D2 PAM-2	D2 ag-2
Cc1nc(C)c(C(=O)NCc2ccc(Cl)cc2)o1	-18	-3	1	-13	1
CCn1cnc2sc(C(=O)N3CCN(Cc4ccc5c(c4)OCO5)CC3)c(C)c2c1=O	-5	-14	nt	nt	33*
COC(=O)/C(=C/c1cccc([N+](=O)[O-])c1)NC(=O)c1ccc(OC)cc1	10	6	0	2	-1
O=C1c2ccccc2C(=O)N1CCCc1nc(-c2ccccn2)no1	36*	14	-3	-3	0
COc1ccc(C(=O)NCC(=O)N/N=C/c2c(C)[nH]c3ccccc23)cc1	53*	-4	1	-27	-1
CN(C)c1ccc(-c2nc(-c3cccs3)c(-c3cccs3)[nH]2)cc1	nt	-10	nt	nt	0
CC(SC1=Nc2ccccc2C2CC=NN12)C(=O)NC1(C#N)CCCCC1 (stereo unspecified)	5	-29	-9	-27	44*
COc1ccc(NC(=O)C2CCCN2S(=O)(=O)c2ccc3c(c2)CCCC(=O)N3)cc1Cl (stereo unspecified)	nt	4	nt	nt	-1
CN(C(=O)Cn1nnc(-c2ccc(S(C)(=O)=O)cc2)n1)c1ccccc1	nt	5	nt	nt	-1
COC(=O)C1=C(C(=O)c2ccc(C)cc2)C(c2ccc(O)c(OC)c2)n2nnnc2N1 (stereo unspecified)	15	-3	-3	15	1
COc1cccc(C2C(C(=O)Nc3ccc(Cl)cc3)=C(C)Nc3c(C(=O)Nc4ccccc4)cnn32)c1OC (stereo unspecified)	nt	-6	nt	nt	1
CC1CCc2c(sc(NC(=S)NC(=O)c3ccccc3)c2C#N)C1 (stereo unspecified)	37*	7	-2	-1	-1
CS(=O)(=O)n1nc(-c2ccco2)nc1NCc1ccccc1Cl	nt	3	nt	nt	1
CCC1CN(C(=O)N2CCC(C(=O)NCCc3ccccc3Cl)CC2)c2cc(C)ccc2O1 (stereo unspecified)	nt	-5	nt	nt	0
Cn1nc(-c2ccccn2)nc2c(=O)n(C)c(=O)nc1-2	-8	7	8	-1	2
CC1CCN(S(=O)(=O)c2cccc(C(=O)NCC3CCCO3)c2)CC1 (stereo unspecified)	-8	-7	4	-5	0
COc1cc(C(=O)Nc2cc3c(cc2C)n(C)c(=O)c(=O)n3C)cc(OC)c1OC	nt	-2	nt	nt	0
COc1ccc(NC(=S)N(CCCN2CCCC(C)C2)Cc2cccs2)cc1 (stereo unspecified)	49*	nt	-3	-23	0
